# Measured values as given in PubChem BioAssay (NCI).
# About 79,000 compounds went through this panel and 15% of them were active in at least one assay; those are over-represented in the sample as a whole. A number with no mark means an inactive call. Active and inactive are the calls of the source. No stated cut-off is given here; in the data, active means growth inhibition above about 70%; inactive means the rest.
# What was measured:
# [1] = NCI Yeast Anticancer Drug Screen. Data for the rad50 strain (AID 155);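 further: 0% = growth of vehicle-only cultures of the same strain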; conditions: S. cerevisiae rad50 strain growth inhibition, active compounds read high
# How it was run: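 A DNA repair-deficient yeast mutant serves as the test organism; compound-induced growth inhibition is calculated against vehicle-treated cells.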
# [2] = NCI Yeast Anticancer Drug Screen. Data for the mec2-1 strain (AID 157); conditions: S. cerevisiae mec2-1 strain, active compounds read high
# How it was run: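 Strain: mec2-1 (DNA repair/cell cycle alteration). Compound exposure, then growth measured; inhibition expressed relative to vehicle.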
# [3] = NCI Yeast Anticancer Drug Screen. Data for the sgs1 mgt1 strain (AID 161);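 further: 0% = growth of cultures given vehicle only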; conditions: S. cerevisiae sgs1 mgt1 strain, active compounds read high
# How it was run: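 Read-out: growth inhibition vs vehicle controls. Cells: mutant yeast strain deficient in DNA damage repair.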
# [4] = NCI Yeast Anticancer Drug Screen. Data for the cln2 rad14 strain (AID 165);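 further: 0% = growth equal to vehicle treated cultures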; conditions: S. cerevisiae cln2 rad14 strain, active compounds read high
# How it was run: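 Compounds are applied to the cln2 rad14 yeast strain, and growth is then compared with that of vehicle-treated cultures to give inhibition.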
# [5] = NCI Yeast Anticancer Drug Screen. Data for the bub3 strain (AID 167); conditions: S. cerevisiae bub3 mutant strain, active compounds read high
# How it was run: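 Inhibition values come from growth of compound-treated mutant yeast normalised to vehicle-treated controls.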
# [6] = NCI Yeast Anticancer Drug Screen. Data for the mlh1 rad18 strain (AID 175); conditions: S. cerevisiae mlh1 rad18 strain growth inhibition, active compounds read high
# How it was run: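 Read-out is yeast growth inhibition, calculated against vehicle-only controls. The compound was applied to a strain engineered with DNA damage repair alterations.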
# [7] = at 5.0 µM (retest, dose inferred, filed as 0.5)
# [8] = at 50.0 µM (retest, dose inferred, filed as 5.0)
SMILES,"growth inhibition [1, 7] [%]","growth inhibition [1, 8]",growth inhibition ([1]; at 50.0 µM),"growth inhibition [2, 7] [%]","growth inhibition [2, 8]",growth inhibition ([2]; at 50.0 µM),"growth inhibition [3, 7] [%]","growth inhibition [3, 8]",growth inhibition ([3]; at 50.0 µM),"growth inhibition [4, 7] [%]","growth inhibition [4, 8]",growth inhibition ([4]; at 50.0 µM),"growth inhibition [5, 7] [%]","growth inhibition [5, 8]",growth inhibition ([5]; at 50.0 µM),"growth inhibition [6, 7] [%]","growth inhibition [6, 8]",growth inhibition ([6]; at 50.0 µM)
c1ccc(N=Nc2n[nH]c3ccccc23)cc1,-144,94% (active),98.6% (active),-51,74% (active),98.8% (active),-66,85% (active),92.6% (active),-59,29%,98% (active),-65,91% (active),97.1% (active),-119,94% (active),97% (active)
OC1CC2CCC(C1)N2CCCN1c2ccccc2Sc2ccc(Cl)cc21 (centres undefined),12,99% (active),99% (active),13,80% (active),97.2% (active),-4,61%,99.1% (active),-23,74% (active),97.5% (active),-20,97% (active),99.2% (active),10,97% (active),94.4% (active)
CC(=O)Nc1ccc(C(=O)NN2C(=O)C(Cl)C2c2cc(Br)cc(Br)c2O)cc1 (centres undefined),20,-5%,-18%,-6,5%,-25.1%,-1,-7%,-23.4%,0,12%,2%,-17,-11%,0.85%,7,26%,-35%
CC(CN1CCCCCCC1)C(c1ccccc1)c1ccccc1 (centres undefined),2,81% (active),66.3%,-3,76% (active),61.8%,7,98% (active),94.1% (active),-5,73% (active),96.2% (active),-2,87% (active),98.5% (active),-3,89% (active),86.5% (active)
CN(C)CC1CCC/C(=C\c2ccc(Cl)c(Cl)c2)C1=O (centres undefined),19,98% (active),69.3%,9,98% (active),81.8% (active),-1,97% (active),86.5% (active),7,97% (active),86.5% (active),-22,98% (active),86% (active),6,97% (active),89.3% (active)
CC[N-]c1nncs1.CC[N-]c1nncs1.CC[N-]c1nncs1.CC[N-]c1nncs1.[Cl][Rh][Cl],-8,95% (active),97.7% (active),43,74% (active),97.8% (active),11,93% (active),98.5% (active),0,77% (active),91% (active),-4,77% (active),95.6% (active),15,95% (active),97.6% (active)
CC1CCC(C)(C)c2cc([N+](=O)[O-])cc([N+](=O)[O-])c21 (centres undefined),-1,99% (active),-6.5%,0,99% (active),-0.75%,-4,99% (active),26.2%,1,99% (active),-8.1%,18,99% (active),80.2% (active),-1,99% (active),17.9%
CC(=O)OCCc1ccc(CCc2ccccc2)cc1,13,47%,40.3%,1,4%,18.6%,6,28%,18.6%,4,-6%,-31.6%,8,45%,67.7%,6,-4%,62.6%
COc1cccc(C2c3cc4c(cc3OC(N3CCCC3)C2C)OCO4)c1 (centres undefined),-16,74% (active),85.2% (active),-34,82% (active),82% (active),-27,54%,77.8% (active),-15,67%,76.3% (active),-30,88% (active),85% (active),-32,72% (active),80.1% (active)
CCOc1ccnc2c(C)c3c([nH]c4ccccc43)c(C)c12,50,99% (active),99.2% (active),23,99% (active),99.5% (active),29,52%,99.2% (active),14,97% (active),99% (active),11,99% (active),99.3% (active),16,99% (active),99.3% (active)
CC(=O)Oc1cc(OC(C)=O)c2cc(Br)ccc2c1OC(C)=O,-5,63%,87.5% (active),3,47%,72.8% (active),-19,67%,62.8%,0,37%,70.2% (active),0,65%,94.1% (active),5,69%,90.7% (active)
O=C1OC2(CCN(Cc3ccccc3)CC2)C(=O)N1c1cccc(Cl)c1,-1,35%,79.5% (active),-8,22%,18.5%,28,58%,76.5% (active),60,52%,40.8%,14,81% (active),52.8%,3,37%,62.5%
CC(=O)Nc1cccc(C(=O)O)c1,6,-2%,1.3%,-1,-4%,0%,-5,1%,5.75%,4,-1%,39.9%,4,7%,8.6%,1,-3%,-16.6%
